Measurements taken from PubChem BioAssay.
Unmarked numbers belong to inactive results. Calls of active or inactive are those of the source.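 The calls were made as follows, unless noted: active = mean inhibition above 46.68%, the untreated control wells mean plus 3 SD; inactive = the rest.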

Key:
[1] = target: Nuclear receptor coactivator 3 (Homo sapiens) (UniProt Q9Y6Q9); assay: SRC3 coactivator transcriptional activity inhibitors, confirmation, cell-based, luminescence, quadruplicate (AID 588792;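 active = mean inhibition over 43.08%, the solvent-only control mean plus 3 SD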;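 also: 0% = DMSO treated cells and 100% = gossypol at 36 µM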); settings: HEK293 GAL4-SRC3 luciferase reporter, at 3.6 µM, hits give high values
Nuclear receptor coactivator 3 (Homo sapiens), sequence (Q9Y6Q9 whole entry, looked up, the tested form may be a part): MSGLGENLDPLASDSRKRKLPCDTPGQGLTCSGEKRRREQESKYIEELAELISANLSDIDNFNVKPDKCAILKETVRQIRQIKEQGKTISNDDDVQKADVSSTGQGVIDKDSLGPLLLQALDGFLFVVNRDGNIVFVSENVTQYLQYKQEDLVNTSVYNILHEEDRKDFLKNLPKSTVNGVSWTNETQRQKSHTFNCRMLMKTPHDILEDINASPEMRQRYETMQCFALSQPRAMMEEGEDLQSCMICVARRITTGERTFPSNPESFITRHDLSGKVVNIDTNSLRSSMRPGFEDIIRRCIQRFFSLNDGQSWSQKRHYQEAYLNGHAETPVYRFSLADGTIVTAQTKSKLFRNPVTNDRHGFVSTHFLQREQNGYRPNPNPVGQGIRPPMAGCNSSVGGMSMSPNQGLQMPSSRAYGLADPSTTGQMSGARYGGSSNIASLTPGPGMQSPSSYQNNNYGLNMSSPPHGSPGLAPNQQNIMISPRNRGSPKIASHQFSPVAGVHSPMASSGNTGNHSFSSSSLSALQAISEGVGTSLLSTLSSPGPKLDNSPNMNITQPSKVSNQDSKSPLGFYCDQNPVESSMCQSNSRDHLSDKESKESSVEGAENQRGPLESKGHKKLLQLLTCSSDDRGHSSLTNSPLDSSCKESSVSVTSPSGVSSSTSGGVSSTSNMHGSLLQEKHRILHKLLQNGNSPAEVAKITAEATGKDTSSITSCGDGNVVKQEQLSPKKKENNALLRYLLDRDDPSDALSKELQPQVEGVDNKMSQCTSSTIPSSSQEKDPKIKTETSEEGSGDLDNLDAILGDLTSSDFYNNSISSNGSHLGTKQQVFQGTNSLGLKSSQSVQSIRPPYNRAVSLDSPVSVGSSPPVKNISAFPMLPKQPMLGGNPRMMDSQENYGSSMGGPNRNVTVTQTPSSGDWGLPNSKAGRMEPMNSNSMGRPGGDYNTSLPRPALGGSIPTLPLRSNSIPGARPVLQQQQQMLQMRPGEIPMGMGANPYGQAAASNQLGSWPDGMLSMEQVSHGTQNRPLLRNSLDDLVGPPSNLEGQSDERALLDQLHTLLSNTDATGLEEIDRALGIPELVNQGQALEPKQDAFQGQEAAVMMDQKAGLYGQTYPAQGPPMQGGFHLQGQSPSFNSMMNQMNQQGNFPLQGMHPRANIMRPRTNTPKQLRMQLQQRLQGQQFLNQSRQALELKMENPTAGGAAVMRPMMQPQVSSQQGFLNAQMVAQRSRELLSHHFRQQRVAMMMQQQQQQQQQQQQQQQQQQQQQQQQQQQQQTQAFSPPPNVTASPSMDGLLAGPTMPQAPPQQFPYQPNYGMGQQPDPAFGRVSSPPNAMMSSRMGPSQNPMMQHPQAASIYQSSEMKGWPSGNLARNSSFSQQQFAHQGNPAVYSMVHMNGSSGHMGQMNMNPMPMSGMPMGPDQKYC

[2] = system: transactivating tegument protein VP16 (Human herpesvirus 1), Gal4-VP16 luciferase reporter; assay: VP16 transactivation inhibitors, counter-screen for SRC3 inhibitor project, cell-based, luminescence, high throughput (AID 588794; in the data active = inhibition above about 30%); settings: mammalian cells, VP16-driven luciferase reporter luminescence; at 3.6 µM; hits give high values
[3] = target: Nuclear receptor coactivator 1 (Homo sapiens) (UniProt Q15788); assay: SRC1 coactivator transcriptional activity inhibitors, confirmation, cell-based, luminescence, quadruplicate (AID 588820); settings: HEK293 GAL4-SRC1 luciferase reporter, at 3.6 µM, hits give high values;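 also: 0% = DMSO wells and 100% = gossypol 36 µM treated wells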
Nuclear receptor coactivator 1 (Homo sapiens), sequence (Q15788 whole entry, looked up, the tested form may be a part): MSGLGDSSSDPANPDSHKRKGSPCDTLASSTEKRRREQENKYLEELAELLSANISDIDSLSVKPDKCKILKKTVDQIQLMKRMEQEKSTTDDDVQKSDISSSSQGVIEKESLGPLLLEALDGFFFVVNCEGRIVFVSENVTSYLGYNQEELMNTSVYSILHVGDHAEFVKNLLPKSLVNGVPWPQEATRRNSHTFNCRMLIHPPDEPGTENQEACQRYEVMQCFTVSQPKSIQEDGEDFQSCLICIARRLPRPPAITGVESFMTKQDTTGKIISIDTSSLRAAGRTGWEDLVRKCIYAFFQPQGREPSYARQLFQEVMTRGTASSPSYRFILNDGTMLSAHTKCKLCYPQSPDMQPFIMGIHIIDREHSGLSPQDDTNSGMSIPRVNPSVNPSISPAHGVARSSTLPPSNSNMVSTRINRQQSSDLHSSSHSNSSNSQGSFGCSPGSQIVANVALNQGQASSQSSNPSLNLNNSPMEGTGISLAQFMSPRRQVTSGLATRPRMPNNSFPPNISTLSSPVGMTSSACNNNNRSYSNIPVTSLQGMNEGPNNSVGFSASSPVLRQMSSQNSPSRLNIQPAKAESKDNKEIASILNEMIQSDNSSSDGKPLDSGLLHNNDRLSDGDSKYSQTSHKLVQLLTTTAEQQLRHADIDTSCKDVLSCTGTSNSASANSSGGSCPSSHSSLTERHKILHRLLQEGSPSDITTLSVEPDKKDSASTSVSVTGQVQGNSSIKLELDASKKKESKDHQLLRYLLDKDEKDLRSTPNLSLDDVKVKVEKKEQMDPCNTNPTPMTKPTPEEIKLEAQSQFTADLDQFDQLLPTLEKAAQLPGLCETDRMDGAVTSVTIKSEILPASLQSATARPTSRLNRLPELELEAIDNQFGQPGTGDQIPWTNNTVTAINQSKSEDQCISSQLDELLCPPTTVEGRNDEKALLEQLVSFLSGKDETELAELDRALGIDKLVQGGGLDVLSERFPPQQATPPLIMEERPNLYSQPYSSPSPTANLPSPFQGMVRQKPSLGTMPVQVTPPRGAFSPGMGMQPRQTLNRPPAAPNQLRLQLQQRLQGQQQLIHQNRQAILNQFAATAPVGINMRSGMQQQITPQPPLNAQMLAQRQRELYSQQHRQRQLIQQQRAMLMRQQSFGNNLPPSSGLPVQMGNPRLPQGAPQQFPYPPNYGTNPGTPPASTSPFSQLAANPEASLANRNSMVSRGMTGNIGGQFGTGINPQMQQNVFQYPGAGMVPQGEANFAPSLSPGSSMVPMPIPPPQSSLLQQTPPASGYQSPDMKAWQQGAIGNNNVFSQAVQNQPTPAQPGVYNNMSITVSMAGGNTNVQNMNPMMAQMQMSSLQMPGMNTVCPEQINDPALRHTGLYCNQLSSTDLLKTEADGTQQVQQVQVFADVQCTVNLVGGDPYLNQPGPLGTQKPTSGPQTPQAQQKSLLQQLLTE

[4] = VP16 transactivation inhibitors, counter-screen for SRC1 inhibitor project, cell-based, luminescence, high throughput (AID 588824; in the data active = inhibition above about 25%); settings: cell-based VP16 transactivation luciferase luminescence; at 3.6 µM; hits give high values
[5] = StAR promoter reporter inhibitors, counter-screen for LRH-1 inverse agonist project, cell-based, luminescence, high throughput (AID 651611; in the data active = inhibition above about 28%); settings: StAR promoter luciferase reporter counterscreen, at 3.6 µM, hits give high values
[6] = target: Nuclear receptor subfamily 5 group A member 2 (Homo sapiens) (UniProt O00482); assay: LRH-1 (NR5A2) inverse agonists, retest, confirmation, cell-based, luminescence (AID 651613; in the data active = inhibition above about 42%;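 also: HEK293T cells co-transfected with LRH-1 and StAR promoter luciferase reporter; 0% = vehicle wells and 100% = parental cells lacking receptor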); settings: cell-based LRH-1 luciferase reporter, inverse agonism; at 3.6 µM; hits give high values
Nuclear receptor subfamily 5 group A member 2 (Homo sapiens), sequence (O00482 whole entry, looked up): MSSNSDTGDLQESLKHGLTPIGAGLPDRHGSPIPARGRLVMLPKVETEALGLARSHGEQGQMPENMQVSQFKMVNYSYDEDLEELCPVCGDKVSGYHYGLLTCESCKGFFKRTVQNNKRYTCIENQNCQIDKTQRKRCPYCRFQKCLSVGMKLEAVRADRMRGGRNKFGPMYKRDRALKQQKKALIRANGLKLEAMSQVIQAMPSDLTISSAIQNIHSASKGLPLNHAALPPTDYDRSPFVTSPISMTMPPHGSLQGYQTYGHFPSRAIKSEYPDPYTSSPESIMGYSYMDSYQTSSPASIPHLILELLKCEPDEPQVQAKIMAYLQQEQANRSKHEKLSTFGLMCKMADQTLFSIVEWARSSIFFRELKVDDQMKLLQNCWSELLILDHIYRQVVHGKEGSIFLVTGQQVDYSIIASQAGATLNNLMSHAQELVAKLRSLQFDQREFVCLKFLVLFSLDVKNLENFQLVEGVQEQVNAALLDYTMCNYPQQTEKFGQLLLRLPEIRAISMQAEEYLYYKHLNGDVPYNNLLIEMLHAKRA

[7] = target: Steroidogenic factor 1 (Homo sapiens) (UniProt Q13285); assay: SF1 (NR5A1) inverse agonists, counter-screen for LRH-1 inverse agonist project, cell-based, luminescence, high throughput (AID 651614; in the data active = inhibition above about 44%;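 also: cells cotransfected with StAR promoter reporter and SF1 expression vector; 0% = vehicle on cells with receptor and 100% = vehicle on cells lacking receptor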); settings: cell-based SF1 luciferase reporter, at 3.6 µM, hits give high values
Steroidogenic factor 1 (Homo sapiens), sequence (Q13285 whole entry, looked up, the tested form may be a part): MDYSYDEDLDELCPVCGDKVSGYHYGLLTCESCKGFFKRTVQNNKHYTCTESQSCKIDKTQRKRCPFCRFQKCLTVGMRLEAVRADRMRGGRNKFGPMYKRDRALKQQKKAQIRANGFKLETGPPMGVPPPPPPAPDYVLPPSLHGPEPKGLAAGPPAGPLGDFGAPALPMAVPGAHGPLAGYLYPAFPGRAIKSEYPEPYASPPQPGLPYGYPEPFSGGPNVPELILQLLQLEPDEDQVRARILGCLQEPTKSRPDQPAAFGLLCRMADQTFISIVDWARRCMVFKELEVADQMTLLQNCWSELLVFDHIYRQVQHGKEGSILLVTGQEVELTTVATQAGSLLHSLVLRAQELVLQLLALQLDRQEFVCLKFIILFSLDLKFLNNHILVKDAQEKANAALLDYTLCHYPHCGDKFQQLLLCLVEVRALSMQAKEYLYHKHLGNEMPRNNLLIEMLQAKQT

[8] = VP16 transactivation reporter inhibitors, counter-screen for LRH-1 inverse agonist project, cell-based, luminescence, high throughput (AID 651615; in the data active = inhibition above about 33%); settings: Gal4-VP16 luciferase reporter cells, at 3.6 µM, hits give high values

Row | SMILES | inhibition [1] | inhibition [2] | inhibition [3] | inhibition [4] | inhibition [5] | inhibition [6] | inhibition [7] | inhibition [8]
1 | CCN(CC)c1ccc2nc3ccc(N)cc3[n+](-c3ccccc3)c2c1 | 81.2% (active) | 79.9% (active) | 52.3% (active) | 81.5% (active) | 75.2% (active) | 111% (active) | 89.2% (active) | 92.6% (active)
2 | COc1cc(C2c3cc4c(cc3C(OC3OC5COC(c6cccs6)OC5C(O)C3O)C3COC(=O)C23)OCO4)cc(OC)c1O (stereo unspecified) | 72.2% (active) | -8.11% | 26% | -26.7% | 73.9% (active) | 82.6% (active) | 54.5% (active) | -36.1%
3 | CC(C)CCCCCCCCCCCCC(=O)NCC(=O)NC1C(O)C(O)C(Nc2ncnc3nc[nH]c23)OC1C(O)CO (stereo unspecified) | 96.9% (active) | 95.9% (active) | 94.2% (active) | 95.4% (active) | 96.7% (active) | 110% (active) | 98.1% (active) | 98.2% (active)
4 | CCN1/C(=C/c2ccc3cc(C)ccc3[n+]2CC)Sc2cc(C)c(C)cc21 | 38.9% | 65.4% (active) | 18.8% | 58.4% (active) | 55.6% (active) | 87.4% (active) | 83.1% (active) | 75.5% (active)
5 | CN(C)c1ccc(C=c2c3ccccc3n3c2c2c([n+]3C)CCCC2)cc1 | 75.3% (active) | 81.7% (active) | 55.7% (active) | 81.8% (active) | 79% (active) | 110% (active) | 94.3% (active) | 94.7% (active)
6 | COC(=O)C12OCC34C(CC5C(C)=C(O)C(=O)CC5(C)C3C(O)C1O)OC(=O)C(OC(=O)C=C(C)C)C24 (stereo unspecified) | 97.3% (active) | 96.7% (active) | 95.2% (active) | 96.3% (active) | 96.9% (active) | 110% (active) | 98.5% (active) | 97.6% (active)
7 | Cc1c(C)c2cccnc2c2ncccc12 | 88.2% (active) | 65.7% (active) | 72.8% (active) | 65.7% (active) | 89.9% (active) | 108% (active) | 91.9% (active) | 64.1% (active)
8 | CCN1CCS/C1=C\C=C\C1=[N+](CC)CCS1 | 22.6% | 44.8% (active) | 4.06% | 50.1% (active) | 32.9% (active) | 77% (active) | 79% (active) | 69.2% (active)
9 | NC(=Nc1nc(-c2ccccn2)cc2ccccc12)c1ccccn1 | 79% (active) | 47.7% (active) | 65.6% (active) | 28.4% (active) | 91.8% (active) | 107% (active) | 88.8% (active) | 59.3% (active)
10 | COc1ccc2[nH]c3c(C)c4ccncc4c(C)c3c2c1 | -29% | 53.7% (active) | 24.4% | 52.5% (active) | 60.9% (active) | 67.1% (active) | 68.7% (active) | 72.1% (active)
11 | Cn1nccc1C(=O)N/N=C/c1c(O)ccc2ccccc12 | 73.9% (active) | 74.6% (active) | 72% (active) | 71% (active) | 82.4% (active) | 101% (active) | 86.2% (active) | 71.1% (active)
12 | COc1cc(NS(C)(=O)=O)ccc1Nc1c2ccccc2nc2ccccc12 | 63.6% (active) | -6.87% | 61.1% (active) | -3.17% | 46.6% (active) | 108% (active) | 52% (active) | 78.8% (active)
13 | COC(=O)c1cc(O)cc(OC)c1Oc1cc(C)cc(O)c1C(=O)O | 13.8% | 62.9% (active) | 54.2% (active) | 60.2% (active) | 56.5% (active) | 73% (active) | 66.9% (active) | 65.5% (active)
14 | Cc1cccc2sc(NNC(=O)c3ccc(S(=O)(=O)N4CC(C)CC(C)C4)cc3)nc12 (stereo unspecified) | 31% | 23.7% | 32.8% | 34% (active) | 25% | 45% (active) | 36.2% | 40.9% (active)
15 | CCN(CC)c1ccc2nc3ccccc3[n+](CC)c2c1 | 50.2% (active) | 54.2% (active) | 40.5% | 59.6% (active) | 69.4% (active) | 88.3% (active) | 80.2% (active) | 68.7% (active)
16 | O=C(N/N=C/c1ccc[nH]1)c1ccc(COc2cccc3cccnc23)cc1 | 83% (active) | 71.8% (active) | 0.58% | 66.5% (active) | 86% (active) | 109% (active) | 96.3% (active) | 88.4% (active)
17 | CC1(C)CC(N2CCN(c3ccccc3)CC2)=CC(=[N+]2CCCC2)C1 | 23.8% | 37.6% (active) | 2.88% | 33.1% (active) | 30% (active) | 73.2% (active) | 66.5% (active) | 63.7% (active)
